KCNQ2 inh – blocks the rat KCNQ2 potassium channel | AID 2156 | B-score at 10 µM | CHO-K1 KCNQ2, FluxOR thallium flux, 20 min; hits give low values | hit rate 1.1% among 310,000 | O88943;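 active = fluorescence ratio B-score at most minus 3 library SDs, with starting brightness B-score within 2 library SDs, cut at about -5.5 in these data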
KCNQ2 pot – potentiators of rat KCNQ2 potassium channel; B-score at 10 µM; CHO-K1 KCNQ2, FluxOR thallium flux fluorescence; hits give high values; AID 2239; O88943; hit rate 0.54% among 310,000;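 active = fluorescence ratio B-score at least 3 SD of library B-scores, with initial fluorescence B-score within 3 of them, cut at about 5.3 in these data; same plate scores as AID 2156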;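 also: B-score of peak minus minimum over baseline fluorescence ratio after K+ and Tl+ stimulus; positive B-score means potentiation of KCNQ2 with more thallium influx and brighter signal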
Kir21 conf inh – confirmation of mouse Kir2.1 potassium channel inhibitors; Kir2.1-expressing cells, FluxOR thallium flux fluorescence; hits give low values; hit rate 41% among 2,300; shares compounds with KCNQ2 pot; Tl flux remaining, % of negative control (hits give low values), % at 10 µM;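 active = Primary-screen hit whose thallium flux fell at least 3 control SD below untreated wells in both duplicates, with normal baseline fluorescence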;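 also: 0% = blank wells without stimulus and 100% = stimulated no-compound controls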
HEK293 ctr – counter-screen for Kir2.1 inhibitors: effect in parental HEK293 cells | FluxOR signal as % of negative control (100 = no effect), % at 10 µM | FluxOR thallium flux fluorescence; 0% = unstimulated blank wells | AID 2105 | shares compounds with KCNQ2 pot | hit rate 19% among 2,300;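 active = dye signal at least 3 control SD above or below untreated wells in both duplicates, raw fluorescence within 3, either direction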;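 also: percent is based on the flux ratio of peak minus minimum fluorescence over baseline F0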
CHO-K1 Tl ctr – counter-screen for KCNQ2 potentiators: effect in parental CHO-K1 cells | activity increase over 3SD of controls, % at 10 µM | FluxOR thallium flux fluorescence; zero = vehicle mean+3SD, 100% = vehicle-minus-blank window | hit rate 43% among 1,200 | shares compounds with KCNQ2 pot;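 active = signal rise of at least 3 SD above the untreated control mean, in both duplicate wells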;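 also: counter screen of KCNQ2 potentiator hits so any rise reflects channel-independent effects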
KCNQ1 sel pot – human KCNQ1 counter-target activity of KCNQ2 potentiators; shares compounds with KCNQ2 pot; CHO KCNQ1 stable, FluxOR thallium flux fluorescence; beyond 3SD, as % of vehicle-control signal; activation over 3SD threshold, % at 10 µM; hit rate 28% among 1,200; AID 2283;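 active = fluorescence ratio rise of at least 3 SD of vehicle wells above their mean, in both replicate wells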;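 also: 0% = vehicle mean plus 3 SD and 100% = vehicle minus unstimulated blank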
KCNQ2 pot conf – rat KCNQ2 channel potentiator confirmation. potentiation, less the hit threshold, % at 10 µM. hit rate 68% among 1,200. CHO-KCNQ2 cells, FluxOR thallium flux fluorescence. shares compounds with KCNQ2 pot;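 active = fluorescence ratio rising 3 SD or more over the vehicle control mean in both replicates, plus primary screen hit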;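 also: peak minus minimum thallium fluorescence divided by baseline after K/Tl stimulus; 0% = vehicle mean plus 3 SD and 100% = vehicle minus unstimulated blank difference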
Kir2-1 sel – selectivity of KCNQ2 potentiators: effect on mouse Kir2.1 | activity over 3SD threshold, % at 10 µM | hit rate 2% among 1,200 | shares compounds with KCNQ2 pot | HEK293 Kir2.1, FluxOR thallium flux fluorescence;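 active = fluorescence ratio rise of at least 3 SD above the vehicle-control mean, seen in both replicates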;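 also: 0% = vehicle mean plus 3 SD and 100% = vehicle minus no-stimulus blank window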
KCNQ2 W236L MoA – KCNQ2 potentiators acting on retigabine-insensitive rat KCNQ2 W236L mutant. shares compounds with KCNQ2 pot. CHO KCNQ2-W236L, automated patch clamp current. current increase over 3SD of negative controls (%), hits give high values, % at 25 µM. hit rate 10% among 940. AID 2558;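 active = current increase at least 3 SD of the untreated controls above them in both duplicate recordings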
Target sequence (O88943 whole entry W236L, looked up): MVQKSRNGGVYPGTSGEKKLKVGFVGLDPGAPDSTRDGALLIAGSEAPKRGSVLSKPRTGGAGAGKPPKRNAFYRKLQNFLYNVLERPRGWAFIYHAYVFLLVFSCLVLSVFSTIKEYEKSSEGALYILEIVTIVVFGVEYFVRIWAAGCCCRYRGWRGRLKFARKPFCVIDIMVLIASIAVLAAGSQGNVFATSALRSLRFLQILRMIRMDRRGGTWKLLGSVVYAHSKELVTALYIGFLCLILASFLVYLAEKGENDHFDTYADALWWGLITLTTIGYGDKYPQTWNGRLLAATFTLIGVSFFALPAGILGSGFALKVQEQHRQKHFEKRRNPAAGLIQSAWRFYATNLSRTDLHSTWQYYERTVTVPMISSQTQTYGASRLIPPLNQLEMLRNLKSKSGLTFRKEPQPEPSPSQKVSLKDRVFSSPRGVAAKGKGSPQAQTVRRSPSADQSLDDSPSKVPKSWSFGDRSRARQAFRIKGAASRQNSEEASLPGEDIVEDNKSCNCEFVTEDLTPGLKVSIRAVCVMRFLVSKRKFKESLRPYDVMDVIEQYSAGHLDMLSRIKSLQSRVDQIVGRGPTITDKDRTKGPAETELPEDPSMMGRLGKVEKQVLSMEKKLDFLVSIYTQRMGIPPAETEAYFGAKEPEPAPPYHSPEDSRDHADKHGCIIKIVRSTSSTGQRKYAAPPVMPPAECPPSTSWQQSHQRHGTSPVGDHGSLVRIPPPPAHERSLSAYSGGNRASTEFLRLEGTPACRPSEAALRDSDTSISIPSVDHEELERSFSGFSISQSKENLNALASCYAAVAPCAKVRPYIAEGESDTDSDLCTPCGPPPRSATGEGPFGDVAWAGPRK
* hit, by the source's call; i = inactive; / = not tested or not shown. In the library only some 1.6% were active in any assay of this set; here they are far more common.

SMILES | KCNQ2 inh | KCNQ2 pot | Kir21 conf inh | HEK293 ctr | CHO-K1 Tl ctr | KCNQ1 sel pot | KCNQ2 pot conf | Kir2-1 sel | others
CCC(Sc1nc2cc(OC)c(OC)cc2c(=O)n1CCc1ccc(OC)c(OC)c1)C(=O)NCCOC (centres undefined) | i | / | / | / | / | / | / | /
Cc1ccc(C(C)NC(=O)c2cccs2)cc1C (centres undefined) | i | 8.51* | i | i | -8.9 | 12.8* | 2.3* | -29.3 | KCNQ2 W236L MoA=i
O=C(O)/C(CC(=O)c1ccc(Cl)cc1)=N/Nc1ccc([N+](=O)[O-])cc1[N+](=O)[O-] | i | 7.68* | i | i | -9.2 | -8.5 | 32.4* | -50.0 | KCNQ2 W236L MoA=i
CCCc1ccccc1OCCNS(=O)(=O)c1cc2c(cc1C)OCC(=O)N2 | i | 2.17 | 64.5%* | i | / | / | / | /
Cc1cccc(Nc2nc(N)nc(CN3CCN(c4ccc(F)cc4)CC3)n2)c1 | i | 6.87* | i | i | 44.0* | -6.7 | -8.1 | -39.5 | KCNQ2 W236L MoA=i
Cc1nc(-c2ccc(S(=O)(=O)Oc3ccc(Cl)cc3Cl)s2)cs1 | i | / | / | / | / | / | / | /
COc1cccc(CNC(=O)CSCc2cnn(-c3ccccc3)c2-n2cccc2)c1 | i | / | i | i | / | / | / | /
C/C(=N\NC(=O)Cn1nc(C)cc1C)c1ccc([N+](=O)[O-])cc1 | i | / | / | / | / | / | / | /
c1ccc(-c2nc(N3CCCCC3)nc3ccccc23)cc1 | i | / | / | / | / | / | / | /
COC(=O)c1ccc(CNC(=O)C(NC(=O)c2ccco2)C(C)C)cc1 (centres undefined) | i | / | / | / | / | / | / | /
CCCCCC/C(C)=C1/SC(=S)NC1=O | i | 21.6* | i | 438.5%* | 6.0* | -23.1 | 104.5* | -3.4 | KCNQ2 W236L MoA=71.1%*
COc1ccc(CCNC(=O)C2CCC(C(C)(C)C)CC2)cc1OC (centres undefined) | i | / | 48.0%* | i | / | / | / | /
COc1ccc(CCNC2CCc3ccccc3C2)cc1 (centres undefined) | i | 2.77 | 40.0%* | i | / | / | / | /
O=C1NC(c2ccccc2)=C(c2nc3ccccc3s2)C(c2ccc(F)cc2)N1 (centres undefined) | i | 8.72* | i | i | 74.1* | -1.7 | 21.2* | -28.1 | KCNQ2 W236L MoA=33.9%*
CCOCCCNC(=O)c1ccc2c(c1)OCO2 | i | / | / | / | / | / | / | /
CC1=CC(C)(C)N(C(=O)CSc2nnc(N)s2)c2cc(C)c(C)cc21 | i | 1.01 | / | / | / | / | / | /
CC(C)=CCC/C(C)=C/CC(C)(C)CNCCN1CCNCC1 | i | / | i | i | / | / | / | /
COc1cccc(CCNC(=O)C2CCC(=O)N(C3CC3)C2)c1OC (centres undefined) | i | / | / | / | / | / | / | /
CC(=O)Nc1ccc(NC(=O)C(C)OC(=O)CNC(=O)c2ccc(-c3ccccc3)cc2)cc1 (centres undefined) | i | 0.24 | / | / | / | / | / | /
O=C(Cn1ncc2c([nH]c3ccccc32)c1=O)NCC1CCN(Cc2ccccc2F)CC1 | i | 0.86 | / | / | / | / | / | /
O=C(Nc1cc(Br)c(O)c(Br)c1)c1cccc(NC(=O)c2ccco2)c1 | i | 2.77 | / | / | / | / | / | /
CCCCCC(O)(c1ccc(OC)cc1)C(CN1CCOCC1)c1ccccc1 (centres undefined) | i | 6.22* | i | i | 62.1* | -13.4 | -1.5 | -29.4 | KCNQ2 W236L MoA=i
O=C(c1ccc(N2CCCC2=O)cc1)N1CCN(c2ccccc2F)CC1 | i | 0.73 | / | / | / | / | / | /
CC1(C)CCC[C@]2(C)C(CS(=O)c3ccccc3)=C(C=O)CC[C@@H]12 (some centres undefined) | i | / | / | / | / | / | / | /
COc1cccc(CN2CCNC(=O)C2CC(=O)NCCCC2CCCC2)c1OC (centres undefined) | i | 0.53 | / | / | / | / | / | /
SMILES | KCNQ2 inh | KCNQ2 pot | Kir21 conf inh | HEK293 ctr | CHO-K1 Tl ctr | KCNQ1 sel pot | KCNQ2 pot conf | Kir2-1 sel | others
CCc1cc2c(N3CCN(C(=O)c4ccco4)CC3)ncnc2s1 | i | 5.72* | i | i | -7.7 | 35.6* | -18.1 | -38.8
CC1=C(C(=O)O)N2C(=O)C(NC(=O)c3nn(C)cc3Cl)C2SC1 (centres undefined) | i | / | / | / | / | / | / | /
CCOc1ccc(CCNC(=O)c2sc3nc4n(c(=O)c3c2C)CCC4)cc1 | i | 1.15 | / | / | / | / | / | /
Cn1nc(C(F)(F)F)c2cc(NC(=O)OCc3ccc(F)cc3)sc21 | i | 4.4 | / | / | / | / | / | /
O=C1c2ccccc2NC(c2ccc(F)cc2)N1Cc1ccco1 (centres undefined) | i | 0.53 | / | / | / | / | / | /
CCOC(=O)C1CCCN(c2c(Nc3cccc(C)c3)c(=O)c2=O)C1 (centres undefined) | i | / | / | / | / | / | / | /
O=C(N1CCOCC1)N(CCN1CCOCC1)Cc1cccc2ccccc12 | i | / | / | / | / | / | / | /
Cn1cc(SCC(=O)N2CCCc3ccccc32)c2ccccc21 | i | / | 51.5%* | i | / | / | / | /
Cc1cc(-c2csc3nc[nH]c(=S)c23)cc(C)c1C | i | 14.7* | i | 262.5%* | -8.9 | -16.7 | 36.0* | -19.6 | KCNQ2 W236L MoA=i
CC(C)CNC(=O)NC(=O)COC(=O)Cn1cnc2ccccc2c1=O | i | 0.02 | / | / | / | / | / | /
CCOc1ccc(/C=C/[N+](=O)[O-])c2ccccc12 | i | / | i | i | / | / | / | /
Cc1ccc(C)c(N=Nc2ccc(O)c3ncccc23)c1 | i | 2.4 | / | / | / | / | / | /
COc1ccc(CCNC(=O)Cc2ccc([N+](=O)[O-])cc2)cc1OC | i | / | / | / | / | / | / | /
CC1Cc2ccccc2N1C(=S)NC(=O)C1(C)CC1(Cl)Cl (centres undefined) | i | 7.2* | i | 272.0%* | -4.6 | -9.2 | 26.2* | -14.4 | KCNQ2 W236L MoA=i
CCCCOCCCNC(=O)c1ccc2c(c1)OCO2 | i | 6.52* | i | i | 1.4* | -13.9 | -26.0 | -37.5
CN(C)CCCN1c2ccccc2CCc2ccc(Cl)cc21 | i | / | 41.0%* | i | / | / | / | /
CCOc1ccc(NS(=O)(=O)c2ccc(C(=O)N(C)CC(=O)Nc3ccc(C)cc3)cc2)cc1 | i | / | / | / | / | / | / | /
O=C(NCc1ccc(F)cc1)C1CCCN(C(=O)Nc2ccc(F)cc2)C1 (centres undefined) | i | 0.58 | / | / | / | / | / | /
O=P(Cc1ccccc1)(c1ccccc1)c1ccccc1 | i | / | / | / | / | / | / | /
Cc1cc(C)nc(N2CCCC(C(=O)NC(C)C)C2)n1 (centres undefined) | i | / | / | / | / | / | / | /
Cc1ccc(S(=O)(=O)Nc2c(Cl)c(Cl)c(O)c3ccccc23)cc1 | i | 6.4* | i | i | -9.1 | 67.8* | -10.9 | -45.2 | KCNQ2 W236L MoA=i
O=c1c2cc(Cl)ccc2nc(-c2ccccc2Cl)n1O | i | 2.45 | / | / | / | / | / | /
O=S(=O)(/N=C/c1c(O)ccc2ccccc12)c1cccs1 | i | 5.76* | i | i | -7.0 | -27.2 | -16.1 | -35.8
CCCCN(CCCC)CCNC(=O)CN1C(=O)COc2ccc(S(=O)(=O)N3CCC(C)CC3)cc21 | i | / | / | / | / | / | / | /
Cc1ccc(C2(C)NC(=O)N(CC(=O)NCc3ccccc3Cl)C2=O)cc1 (centres undefined) | i | / | / | / | / | / | / | /
Cc1ccc(S(=O)(=O)/N=C/c2cc(Br)ccc2O)cc1 | i | 4.31 | / | / | / | / | / | /
COc1ccccc1C1CC(c2cccs2)=NN1C(=O)CCC(=O)O (centres undefined) | i | 0.69 | / | / | / | / | / | /

Source: PubChem
